{
  "source": "PubChem BioAssay AID651744",
  "about": "(Broad Institute, 2012)",
  "note": "In all, about 5,600 compounds went through this assay and about 3,100 (55%) were called active. Inconclusive results (about 3%) are left out. So high a share suggests a set chosen from earlier hits. The list is a sample of the results. Unmarked numbers belong to inactive results.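 The calls were made as follows: active = mean loss of cell viability signal at or above a set limit, and enough replicates individually reaching it; inconclusive = meets only the mean limit or only the replicate share; inactive = meets neither condition.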",
  "data": [
    {"test": "viability loss of mouse 3T3 cells – cell-based, cherry-pick, single point, set 2, cytotoxicity control, confirmation (AID 651744);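 also: 0% = median of neutral control wells and 100% = median of positive control wells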", "conditions": "NIH/3T3 viability, CellTiter-Glo ATP luminescence, 90 h; at 24.9 µM; stronger effect = higher value", "values": [
      {"smiles": "CC(=O)N(C)C[C@@H]1[C@@H](c2ccc(-c3ccccc3F)cc2)[C@@H](CO)N1C(C)=O", "inhibition": "-5.68%"},
      {"smiles": "COc1cccc(C#Cc2ccc([C@@H]3[C@H](C#N)N[C@H]3CO)cc2)c1", "inhibition": "61.1% (active)"},
      {"smiles": "C[C@@H]1CCCCO[C@H](CN(C)C(=O)Nc2cccc3ccccc23)[C@H](C)CN([C@H](C)CO)C(=O)c2cc(NS(=O)(=O)c3cccs3)ccc2O1", "inhibition": "2.06%"},
      {"smiles": "C[C@@H]1CN([C@H](C)CO)C(=O)c2cc(-c3cncnc3)cnc2O[C@H]1CN(C)C(=O)Nc1ccc2c(c1)OCO2", "inhibition": "2.69%"},
      {"smiles": "COCC(=O)N1CC[C@@H]2[C@@H](CO)Nc3ccc(-c4cccc(C#N)c4)cc3[C@@H]21", "inhibition": "5.66%"},
      {"smiles": "OC[C@@H]1[C@H](c2ccc(C#CC3(O)CCCC3)cc2)[C@H]2CN(Cc3cncnc3)CCCCN12", "inhibition": "16.8%"},
      {"smiles": "CC(C)CC#Cc1ccc2c(c1)O[C@H](CN(C)Cc1ccncc1)[C@H](C)CN([C@H](C)CO)S2(=O)=O", "inhibition": "104% (active)"},
      {"smiles": "C[C@H](CO)N1C[C@H](C)[C@@H](CN(C)Cc2ccc(C(=O)Nc3ccccc3N)cc2)Oc2c(NC(=O)c3ccc(-c4nccs4)cc3)cccc2C1=O", "inhibition": "42% (active)"},
      {"smiles": "C[C@@H]1CN([C@@H](C)CO)C(=O)c2cc(NC(=O)Nc3ccc4c(c3)OCO4)ccc2O[C@@H]1CN(C)Cc1ccc(Oc2ccccc2)cc1", "inhibition": "103% (active)"},
      {"smiles": "C[C@H](CO)N1C[C@H](C)[C@H](CN(C)Cc2ccc(C(F)(F)F)cc2)OCCCC[C@H](C)Oc2ccc(NS(=O)(=O)c3ccc(Cl)cc3)cc2C1=O", "inhibition": "105% (active)"},
      {"smiles": "CC(C)NC(=O)N1[C@H](C#N)[C@H](c2ccc(C#CC3CCCCC3)cc2)[C@H]1CO", "inhibition": "67.4% (active)"},
      {"smiles": "C[C@H]1CN([C@@H](C)CO)S(=O)(=O)c2ccc(C#CC3CCCC3)cc2O[C@H]1CN(C)C(=O)Cc1ccncc1", "inhibition": "103% (active)"},
      {"smiles": "COCCNC[C@@H]1[C@H](c2ccccc2)[C@H](CO)N1c1nc(C)c(C)s1", "inhibition": "5.9%"},
      {"smiles": "O=C(C1CC1)N1CCCCN2[C@H](CO)[C@H](c3ccc(-c4cccc(F)c4)cc3)[C@H]2C1", "inhibition": "56.9% (active)"},
      {"smiles": "CN1C(=O)c2cc(NC(=O)c3cnccn3)ccc2OC[C@@H]2O[C@H](CC(=O)N[C@@H]3CCN(Cc4ccccc4)C3)CC[C@@H]21", "inhibition": "-11.4%"},
      {"smiles": "CCCC#Cc1ccc([C@H]2[C@H](CO)N3CCCCN(C(=O)c4ccc5c(c4)OCO5)C[C@@H]23)cc1", "inhibition": "85.9% (active)"},
      {"smiles": "CCCNC(=O)N1[C@@H]2c3cccc(=O)n3C[C@H]1[C@H](CO)[C@H]2C(=O)NCC(F)(F)F", "inhibition": "-10.7%"},
      {"smiles": "CN1C(=O)c2cc(NC(=O)Nc3ccccc3F)ccc2OC[C@H]2O[C@H](CC(=O)NCc3ccc(-c4ccccc4)cc3)CC[C@H]21", "inhibition": "23%"},
      {"smiles": "N#C[C@@H]1[C@@H](c2ccc(/C=C/c3ccccc3)cc2)[C@@H](CO)N1C(=O)C1CC1", "inhibition": "48.2% (active)"},
      {"smiles": "COc1cccc(S(=O)(=O)Nc2ccc3c(c2)[C@H]2C[C@H](CC(=O)NCc4ccc(Cl)cc4)O[C@H](CO)[C@H]2O3)c1", "inhibition": "4.86%"},
      {"smiles": "O=C(CN1CCOCC1)N1CCCCN2[C@@H](CO)[C@H](c3ccc(-c4ccccc4)cc3)[C@@H]2C1", "inhibition": "6.88%"},
      {"smiles": "C[C@H](O)C#Cc1ccc([C@@H]2[C@H]3CN(S(=O)(=O)c4ccccc4)CCCCN3[C@H]2CO)cc1", "inhibition": "25.4%"}
    ]}
  ]
}
